# Key:
# Assay in all cases: thermal shift delta Tm vs DMSO control; higher = stronger stabilization (binding)
# Conditions in all cases: 12.5 µM; protein concentration 2 µM
# LOC_OS01G01410-cb001 = system: LOC_OS01G01410-cb001
# Outline: (§1)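 Rice kinase domain constructs were expressed in E. coli, purified, and tested by differential scanning fluorimetry with compound added in DMSO. Each well of a 96-well plate held 19.5 μl of 2 μM kinase in 100 mM potassium phosphate pH 7.5, 150 mM NaCl, 10% glycerol and 5 × SYPRO Orange, and fluorescence was read from 25°C to 95°C at 0.05°C/s. The melting temperature shift is the mean of triplicates, taken against protein with DMSO alone after Boltzmann fitting.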
# LOC_OS01G02750-cb003 = system: LOC_OS01G02750-cb003
# Outline: as §1
# LOC_OS01G10900-cb004 = system: LOC_OS01G10900-cb004
# Outline: as §1
# LOC_OS01G13800-cb001 = system: LOC_OS01G13800-cb001
# Outline: as §1
# LOC_OS01G14860-cb001 = system: LOC_OS01G14860-cb001
# Outline: as §1
# LOC_OS01G21960-cb002 = system: LOC_OS01G21960-cb002
# Outline: as §1
# LOC_OS01G39600-cb002 = system: LOC_OS01G39600-cb002
# Outline: as §1
# LOC_OS01G48390-cb002 = system: LOC_OS01G48390-cb002
# Outline: as §1
# LOC_OS01G51400-cb002 = system: LOC_OS01G51400-cb002
# Outline: as §1
# LOC_OS01G52050-cb004 = system: T1, LOC_OS01G52050-cb004
# T1 sequence (whole entry): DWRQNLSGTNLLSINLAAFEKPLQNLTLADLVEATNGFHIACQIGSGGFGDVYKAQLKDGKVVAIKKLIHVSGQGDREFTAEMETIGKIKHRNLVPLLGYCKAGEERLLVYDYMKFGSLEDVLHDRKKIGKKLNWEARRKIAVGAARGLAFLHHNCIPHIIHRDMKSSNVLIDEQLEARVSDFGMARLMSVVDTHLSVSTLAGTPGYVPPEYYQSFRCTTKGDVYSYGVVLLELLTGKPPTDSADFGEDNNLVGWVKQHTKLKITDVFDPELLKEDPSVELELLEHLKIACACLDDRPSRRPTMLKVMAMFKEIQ
# Outline: as §1
SMILES,thermal shift delta Tm (LOC_OS01G01410-cb001),thermal shift delta Tm (LOC_OS01G02750-cb003),thermal shift delta Tm (LOC_OS01G10900-cb004),thermal shift delta Tm (LOC_OS01G13800-cb001),thermal shift delta Tm (LOC_OS01G14860-cb001),thermal shift delta Tm (LOC_OS01G21960-cb002),thermal shift delta Tm (LOC_OS01G39600-cb002),thermal shift delta Tm (LOC_OS01G48390-cb002),thermal shift delta Tm (LOC_OS01G51400-cb002),thermal shift delta Tm (LOC_OS01G52050-cb004)
"CC[C@H](CO)Nc1nc(NCc2ccccc2)c2ncn(C(C)C)c2n1 [Roscovitine (Seliciclib,CYC202)]",1.5 °C,0 °C,0.05 °C,0.22 °C,0.12 °C,0.12 °C,0.5 °C,0.22 °C,0.03 °C,0.24 °C
COc1ccc(-c2cc3nccn3c(Nc3ncccc3C(N)=O)n2)cc1OC,1.05 °C,1.45 °C,1.83 °C,0.09 °C,6.47 °C,2.98 °C,0.18 °C,1.07 °C,0.17 °C,2.44 °C
Cc1cc(CN2CCN(c3c(Br)cnc4nc(-c5ccc(N6CCN(C)CC6)cc5)[nH]c34)CC2)no1,4.15 °C,1.45 °C,1.57 °C,0.82 °C,0.83 °C,2.01 °C,4.92 °C,3.13 °C,0.84 °C,0.67 °C
COc1ccc([C@@H]2OC[C@H]3[C@@H]2CO[C@@H]3c2ccc(O[C@@H]3O[C@H](CO)[C@@H](O)[C@H](O)[C@H]3O)c(OC)c2)cc1OC [Forsythin],0.23 °C,1.02 °C,0.51 °C,-0.29 °C,0.27 °C,0.16 °C,-0.84 °C,0.13 °C,0.31 °C,1.57 °C
CCN(C)S(=O)(=O)Nc1ccc(F)c(C(=O)c2c[nH]c3ncc(-c4cnc(C5CC5)nc4)cc23)c1F,1.92 °C,0.92 °C,1.18 °C,0.03 °C,2.04 °C,0.51 °C,3.55 °C,1.01 °C,0.11 °C,0.72 °C
COCC(=O)NC/C=C/c1ccc2ncnc(Nc3ccc(Oc4ccc(C)nc4)c(C)c3)c2c1,1.96 °C,0.21 °C,0.42 °C,0.2 °C,0.11 °C,-0.07 °C,1.61 °C,0.4 °C,0.03 °C,0.35 °C
O=C(/C=C/c1ccc(O)c(O)c1)c1ccc(O)cc1O [Butein],3.34 °C,6.05 °C,1.41 °C,1.88 °C,4.26 °C,3.26 °C,4.11 °C,1.83 °C,2.14 °C,9.01 °C
CC(C)(C)c1cc(/C=C(\C#N)C(N)=S)cc(C(C)(C)C)c1O [Tyrphostin AG 879],2.99 °C,5.43 °C,4.19 °C,2.01 °C,2.28 °C,1.97 °C,,1.74 °C,0.42 °C,4.16 °C
C=CC(=O)Nc1cccc(Oc2nc(Nc3ccc(N4CCN(C)CC4)cc3)ncc2Cl)c1,4.21 °C,,3.56 °C,0.23 °C,1.91 °C,1.42 °C,3.8 °C,7.69 °C,1.75 °C,3.38 °C
FC(F)(F)c1ccc(Nc2nc3ccc(Oc4ccnc(-c5ncc(C(F)(F)F)[nH]5)c4)cc3[nH]2)cc1 [Raf265 derivative],2.22 °C,8.8 °C,2.77 °C,3.55 °C,4.58 °C,3.8 °C,6.13 °C,4.75 °C,,8.78 °C
Cn1c(Nc2ccc(C(F)(F)F)cc2)nc2cc(Oc3ccnc(-c4ncc(C(F)(F)F)[nH]4)c3)ccc21,2.71 °C,15.5 °C,2.13 °C,3.67 °C,5.02 °C,4.72 °C,5.68 °C,4.18 °C,,6.02 °C
CO[C@H]1C[C@@H]2CC[C@@H](C)[C@@](O)(O2)C(=O)C(=O)N2CCCC[C@H]2C(=O)O[C@H]([C@H](C)C[C@@H]2CC[C@@H](OC(=O)C(C)(CO)CO)[C@H](OC)C2)CC(=O)[C@H](C)/C=C(\C)[C@@H](O)[C@@H](OC)C(=O)[C@H](C)C[C@H](C)/C=C/C=C/C=C/1C,1 °C,0.76 °C,0.53 °C,0.18 °C,0 °C,0.4 °C,0.18 °C,0.44 °C,0.1 °C,0.73 °C
Cn1sc(=O)n(Cc2ccccc2)c1=O,-9.79 °C,-0.38 °C,,0.24 °C,-0.11 °C,1.01 °C,0.5 °C,0.64 °C,0.21 °C,-0.28 °C
O=C(NCc1cccc(O)c1)Nc1nc(-c2ccncc2)cs1,1 °C,1.02 °C,0.6 °C,-0.25 °C,1.72 °C,1.09 °C,,1.48 °C,0.4 °C,1.09 °C
CN1CCN(c2ccc3nc(-c4c(N)c5c(F)cccc5[nH]c4=O)[nH]c3c2)CC1 [Dovitinib (TKI-258) Dilactic Acid],5.85 °C,2.07 °C,4.46 °C,-0.49 °C,1.65 °C,3.5 °C,4.66 °C,3.4 °C,0.79 °C,6.33 °C
Nc1nccc(Oc2ccc(NC(=O)c3c[nH]cc(-c4ccc(F)cc4)c3=O)cc2F)c1Cl,1.82 °C,5.03 °C,3.07 °C,0.39 °C,5.69 °C,1.58 °C,,2.63 °C,0.87 °C,2.83 °C
CCc1ccc(/C=C2/SC(=S)NC2=O)cc1,1.69 °C,1.03 °C,2.03 °C,0.53 °C,1.38 °C,1.74 °C,,0.63 °C,0.67 °C,1.47 °C

# From the supplement of paper PMC9694430
